In PubChem BioAssay (NCATS):
Inconclusive results are not listed. A call without a number means that no potency is given here. Values without a mark were called inactive. Calls of active or inactive are those of the source. The call rests on the fitted dose curve; tested in HEK293 reporter line.

assay: qHTS for Inhibitors of the Functional Ribonucleoprotein Complex (vRNP) of Lassa (LASV) Arenavirus: LASV Primary Screen - GLuc reporter signal (AID 1347082); conditions: LASV minigenome vRNP, Gaussia luciferase reporter; series mostly up to 57.5 µM; further: nearly all actives have a fitted effect of over 60% in size

Row | SMILES | Potency | activity change, negative = inhibition
1 | CCN(CC)CC(=O)Oc1ccc(NC(C)=O)cc1 | inactive | 
2 | CCCC(CCC)(C(=O)OCC)C(=O)OCC | inactive | 
3 | O=C(O)Cc1cccc(-c2cc(CCCCCCc3ccc(O[C@H]4O[C@H](CO)[C@@H](O)[C@H](O)[C@@H]4O)c(-c4cccc(CC(=O)O)c4)c3)ccc2O[C@H]2O[C@H](CO)[C@@H](O)[C@H](O)[C@@H]2O)c1 |  | 1.7% [at 0.757 µM]
4 | Cc1cc(=O)oc2cc(O[C@@H]3SC[C@@H](O)[C@H](O)[C@H]3O)ccc12 | inactive | 
5 | C=CCn1c(=O)n([C@@H]2O[C@H](CO)[C@@H](O)[C@H]2O)c2nc(N)[nH]c(=O)c21 | inactive | 
6 | O=C(OCC1(COC(=O)c2cccnc2)CCCC(COC(=O)c2cccnc2)(COC(=O)c2cccnc2)C1O)c1cccnc1 | inactive | 
7 | COc1cc2c(Nc3ccc(Br)cc3F)ncnc2cc1OCC1CCN(C)CC1 | inactive | 
8 | Cc1nnc(C(C)C)n1C1C[C@H]2CC[C@@H](C1)N2CC[C@H](NC(=O)C1CCC(F)(F)CC1)c1ccccc1 (some centres undefined) | inactive | 
9 | CC(C(=O)O)c1ccc(C(=O)c2ccccc2)s1 (centres undefined) | inactive | 
10 | CC1c2ccccc2CN1NC(=O)c1ccc(Cl)c(S(N)(=O)=O)c1 (centres undefined) | inactive | 
11 | Nc1ccc(S(=O)(=O)Nc2ccc(Cl)nn2)cc1 | inactive | 
12 | COc1ccc(O)cc1 | inactive | 
13 | c1ccc2sc(SN3CCOCC3)nc2c1 | inactive | 
14 | Cc1cccc(C)c1NC(=O)c1cc(S(N)(=O)=O)c(Cl)cc1O | inactive | 
15 | CN1C(C(=O)Nc2ccccn2)=C(O)c2sccc2S1(=O)=O | inactive | 
16 | COC(=O)c1cc(Cl)ccc1OC | inactive | 
17 | NC1CCN(c2cccc(Cl)n2)CC1 | inactive | 
18 | O=C(O)[C@@H]1CSCN1 | inactive | 
19 | Cc1ccccc1OCC(O)CO (centres undefined) | inactive | 
20 | CCOC(=O)[C@H](CCc1ccccc1)N[C@@H](C)C(=O)N1[C@H](C(=O)O)C[C@H]2CCCC[C@@H]21 | inactive | 

Row | SMILES | Potency | activity change, negative = inhibition
21 | CC(=O)Nc1ccc(CC(=O)O)cc1 | inactive | 
22 | CC(N=C(NC#N)Nc1ccncc1)C(C)(C)C (centres undefined) | inactive | 
23 | Cn1nnc2c(C(N)=O)ncn2c1=O | inactive | 
24 | OCCc1ccccc1 | inactive | 
25 | COC(=O)/C=C(/C)N | inactive | 
26 | CCCCCCCCCCCCCCCCOP(=O)([O-])OCC[N+](C)(C)C | inactive | 
27 | O=C(c1ccccc1)C(O)c1ccccc1 (centres undefined) | inactive | 
28 | COc1cc(C(=O)NC2CCCNC2)cc(OC)c1OC (centres undefined) | inactive | 
29 | O=C(O)CCCCC(=O)O | inactive | 
30 | Cc1nc(-c2ccc(Cl)cc2)oc1COC(C)(C)C(=O)O | inactive | 
31 | CCS(=O)(=O)c1ccc(OC)c(C(=O)OC)c1 | inactive | 
32 | CCOc1cc(OCC)c(C(=O)CCC(=O)O)cc1OCC | inactive | 
33 | CCOC(=O)c1ccc(OCCN2C[C@H](O)[C@@H](O)[C@H](O)[C@H]2CO)cc1 | inactive | 
34 | CC(CCc1ccc(O)cc1)NCCc1ccc(O)c(O)c1 (centres undefined) | inactive | 
35 | CCOc1ncc(F)c(=O)[nH]1 | inactive | 
36 | CC(C)=CCC1C(=O)N(c2ccccc2)N(c2ccccc2)C1=O | inactive | 
37 | CN1CCN(N)CC1 | inactive | 
38 | CN1N=C(C(N)=O)CCC1=O | inactive | 
39 | O=C1O[C@H](CO)[C@@H](O)[C@H](O)[C@H]1O | inactive | 
